Source: PubChem BioAssay AID748 (Sanford-Burnham Center for Chemical Genomics, 2007)
Out of some 96,000 compounds screened, about 100 (0.1%) were called active.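 How the source made its calls: active means displacement above 50% at 20 µM plus a fluorescence interference ratio under 1.5; inactive means the rest.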 For the sample, actives were picked, then their nearest neighbours and some compounds at random. Measured potencies and affinities stand elsewhere.

Molecular target: Bcl-2-like protein 10 (Homo sapiens) (UniProt Q9HD36)
Test: Bcl-B/TR3 peptide binding disruption – biochemical, fluorescence polarization, FITC-TR3 peptide, selectivity assay for Bfl-1 inhibitor project, primary screen (AID 748);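 further: plate controls were wells without compound for no effect and wells lacking Bcl-B protein for full effect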
Details: FP displacement of FITC-TR3 peptide from Bcl-B; at 20 µM; active compounds read high

SMILES | displacement
CC(C)OC(=O)C(NC(=O)c1ccccc1)=C1CCCCC1 | -12.9% (inactive)
CC1(C)CC(=O)C2=C(C1)c1c(ccc3ccccc13)NC2c1ccco1 (configuration not stated) | -4.8% (inactive)
Cc1nc(=S)n(-c2ccccc2)[nH]1 | -1.7% (inactive)
CC1(C)OC(=O)C(=CNc2ccccc2F)C(=O)O1 | 5.4% (inactive)
Cc1c(C#N)c2ccccc2n1CC(=O)NC(C)c1ccccc1 (configuration not stated) | 2.1% (inactive)
CCn1c(SC)nc2c(c1=O)SC(C)C2 (configuration not stated) | -13.3% (inactive)
C/C(N)=C(/C#N)C(=O)CSc1nc2ccc(C)cc2[nH]1 | 8.9% (inactive)
CC(CC(=O)c1cccs1)CC(=O)c1cccs1 | -2.6% (inactive)
COc1ccc2c(c1)c(=O)oc1cc(OCC(=O)N3CCCC(C)C3)ccc12 (configuration not stated) | 31.5% (inactive)
Cc1ccc(NC(=O)CN2CC(C)SC2=NC2CCCCC2)cc1 (configuration not stated) | -0.9% (inactive)
O=C(Nc1nc(-c2ccccn2)cs1)C1CC1 | -5.8% (inactive)
CC(SCCc1ccccn1)C(=O)O (configuration not stated) | -2% (inactive)
CN(C)S(=O)(=O)N(CC(=O)NCc1ccccc1)c1ccccc1 | 7.3% (inactive)
CCN(CCO)c1ccc(-n2c(N)c(C(=O)OC)c3nc4ccccc4nc32)cc1 | 12.6% (inactive)
CCCn1c(SCC(=O)NCCc2ccc(OC)c(OC)c2)nc2c1c(=O)n(C)c(=O)n2C | -14.2% (inactive)
Cc1nn(C)cc1CNC(=O)c1cccc(Cl)c1 | 3.4% (inactive)
COCCNC(=O)CCCn1c(=O)c2ccccc2n(CC(=O)NCCC2=CCCCC2)c1=O | -8.5% (inactive)
O=C(c1ccc(N2CCNCC2)cc1)c1cccnc1 | -3.4% (inactive)
Cc1cc(C(=O)NCCC2=CCCCC2)no1 | -6.6% (inactive)
Cn1c(C(C#N)C(=O)c2sc3ccccc3c2Cl)nc2ccccc21 (configuration not stated) | -2.9% (inactive)
CCOc1ccccc1N1CCN(C(=O)c2cc3c(s2)CCC3)CC1 | 0.5% (inactive)

SMILES | displacement
Cc1ccc(S(=O)(=O)CCC(=O)OCC(=O)Nc2ncc(Cl)cc2Cl)cc1 | 24.5% (inactive)
O=C1CCCC2=C1C(c1ccco1)Nc1ccc(C(=O)c3ccccc3)cc1N2 (configuration not stated) | 22.2% (inactive)
CC1(C)OC(=O)C(=CNn2cnc3ccccc3c2=O)C(=O)O1 | -2.6% (inactive)
O=C1CCC2(C(=O)O)Sc3ccccc3N12 (configuration not stated) | -5.3% (inactive)
Cc1cc(S(=O)(=O)Nc2ccccc2C(=O)O)ccc1Cl | -4.3% (inactive)
COc1ccc(NC(=O)C2CCN(C(=O)c3ccc(OC)cc3)CC2)cc1 | 3.5% (inactive)
Cc1ccccc1C(=O)/C=C1/c2ccccc2CC(C)(C)N1C | 4.3% (inactive)
C/C(N)=C(/C#N)C(=O)COC(=O)CSc1ccc2ccccc2c1 | -15.4% (inactive)
O=c1[nH][nH]c2nc(C(F)(F)F)cc(C(F)(F)F)c12 | -9.8% (inactive)
O=[N+]([O-])c1ccc(-c2ccc(/C=N/c3c(-c4ccco4)nc4ccccn34)o2)cc1 | 7.3% (inactive)
O=C1CN(C(=O)c2cnccn2)c2ccccc2N1 | 7% (inactive)
CC(C)n1c(SCCCc2ccccc2)nc2c1c(=O)[nH]c(=O)n2C | -3.8% (inactive)
CCOC(=O)C(C(=O)OCC)c1cc(Br)c2noc3c2c1C(=O)c1ccccc1-3 | -31.4% (inactive)
COc1ccc(C(=O)CCC(=O)N2CCN(c3ccc(N4CCOCC4)nn3)CC2)cc1 | 4.3% (inactive)
CCOC(=O)c1cnc2cc3c(cn2c1=O)CCCC3 | 0% (inactive)
Cc1nnc(NC(=O)Cc2cccs2)s1 | 40.2% (inactive)
CCn1c(SCC(=O)Nc2ccc(NC(C)=O)cc2)nnc1C1CC1 | -2.2% (inactive)
OC1CCN(c2ncnc3nc[nH]c23)CC1 | 2.2% (inactive)
Cc1cc(NC(=O)CN2CCN(S(=O)(=O)c3ccc4ccccc4c3)CC2)no1 | -1% (inactive)
COCC(C)n1c(C)cc(C(=O)COC(=O)c2nc3nc(C)cc(C)n3n2)c1C (configuration not stated) | 9.9% (inactive)
Cc1c(NC(=O)c2cc(-c3ccccc3)on2)c(=O)n(-c2ccccc2)n1C | 1.8% (inactive)

SMILES | displacement
O=C(COC(=O)c1cc(-c2ccco2)nc2ccccc12)NCc1ccccc1 | -3% (inactive)
O=C1CC(C(=O)O)S/C(=N\NC(=O)c2ccccc2)N1 (configuration not stated) | 0% (inactive)
O=C(CCS(=O)(=O)c1ccc(Br)cc1)N1CCN(Cc2ccccc2)CC1 | -5% (inactive)
CCC(=O)Nc1cccc(Br)c1 | -1.7% (inactive)
COc1ccc(NC(=O)C2CCCN(c3c4c(nc5ncnn35)CCC4)C2)cc1 (configuration not stated) | -4.1% (inactive)
O=C1CC(SC(=NCc2ccc3c(c2)OCO3)Nc2ccccc2)C(=O)N1c1ccccc1 (configuration not stated) | 0.5% (inactive)
Cc1cc(-c2csc(N)n2)c(C)n1CCC(C)C | 1.9% (inactive)
O=C(Nc1ccc(-c2nnc(-c3ccco3)o2)cc1)C(c1ccccc1)c1ccccc1 | 3.9% (inactive)
Nn1c(SCc2ccccc2)nnc1-c1ccco1 | -4.8% (inactive)
CCc1c(C)nc2[nH]nc(-c3ccccc3)n2c1=O | 3.2% (inactive)
O=C(COC(=O)C12CC3CC(CC(C3)C1)C2)Nc1ncc(Cl)cc1Cl | 31.8% (inactive)
Cc1ccc(Cl)c(OCC(=O)Nc2ccc3c(c2)OCCO3)c1 | 1.3% (inactive)
COc1cccc(Cn2c(-c3cccs3)noc2=O)c1 | -1.2% (inactive)
COc1ccc(S(=O)(=O)Cc2ccc(C(=O)N3CCc4ccccc4C3)o2)cc1 | 9.8% (inactive)
CC(C)CC(=O)Nc1cccc(-c2nc3ccccc3o2)c1 | 5.6% (inactive)
CCc1cc(C(=O)Cc2cnn(-c3ccccc3)c2)c(O)cc1O | -5.9% (inactive)
Cc1cc(NC(=O)COC(=O)[C@H](C)NC(=O)c2ccccc2)no1 | 11.4% (inactive)
NC(=O)c1cc(N)ccc1N1CCCC1 | 7.2% (inactive)
CC(C)(C)C1CCC2(CC1)Nc1cccc3cccc(c13)N2 | -38% (inactive)
O=C(CSc1nnc2c3ccccc3c3ccccc3c2n1)Nc1ccccc1 | -29.6% (inactive)
